This note sets out measurements from the supplement of paper PMC3334620.

Over roughly 33,000 sequences, “E-score (-0.5 to 0.5)” has its median near -0.035; the highest 2% begin near 0.35. This excerpt belongs to a sample that is enriched for the highest values.

In the assay the target is T1, Pdr3 (UniProt P33200).
T1 sequence: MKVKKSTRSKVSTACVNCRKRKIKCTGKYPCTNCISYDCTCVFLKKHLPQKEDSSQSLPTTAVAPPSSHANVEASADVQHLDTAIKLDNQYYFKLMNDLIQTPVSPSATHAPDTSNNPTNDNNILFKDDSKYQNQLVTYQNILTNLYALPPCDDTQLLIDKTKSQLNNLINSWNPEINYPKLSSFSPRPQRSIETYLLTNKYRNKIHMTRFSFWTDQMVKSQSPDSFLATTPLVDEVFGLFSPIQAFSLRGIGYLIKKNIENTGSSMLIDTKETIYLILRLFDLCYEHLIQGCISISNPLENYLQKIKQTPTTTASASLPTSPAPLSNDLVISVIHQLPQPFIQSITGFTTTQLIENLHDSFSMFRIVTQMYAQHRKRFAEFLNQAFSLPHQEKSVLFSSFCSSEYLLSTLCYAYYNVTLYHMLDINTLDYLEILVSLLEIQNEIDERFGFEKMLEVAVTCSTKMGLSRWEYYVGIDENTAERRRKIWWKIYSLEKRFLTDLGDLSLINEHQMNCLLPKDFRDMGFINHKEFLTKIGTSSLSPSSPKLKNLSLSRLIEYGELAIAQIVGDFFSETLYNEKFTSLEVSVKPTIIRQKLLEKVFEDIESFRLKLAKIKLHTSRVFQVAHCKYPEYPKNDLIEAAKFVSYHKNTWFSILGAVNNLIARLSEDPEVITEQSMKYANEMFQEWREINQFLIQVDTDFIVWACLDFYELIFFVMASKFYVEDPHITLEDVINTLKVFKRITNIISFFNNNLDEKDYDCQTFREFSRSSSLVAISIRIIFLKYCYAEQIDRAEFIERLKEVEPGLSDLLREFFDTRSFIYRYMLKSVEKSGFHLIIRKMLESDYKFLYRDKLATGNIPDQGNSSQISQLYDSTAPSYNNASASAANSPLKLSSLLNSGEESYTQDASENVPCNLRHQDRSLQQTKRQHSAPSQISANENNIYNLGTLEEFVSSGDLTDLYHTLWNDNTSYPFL
As to the kind of experiment: PBM E-score (8-mer binding enrichment) (E-score (-0.5 to 0.5)); higher = stronger / more preferred TF binding. As to conditions: protein concentration: 200 nM; construct: GST-full length. On the procedure:
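Universal 'all 10-mer' protein binding microarrays (Agilent AMADID 015681) probed with GST-tagged S. cerevisiae TFs (full-length or DBD) made by in vitro transcription/translation (PURExpress), about 100-200 nM. Bound TF was detected with fluorescent anti-GST. Each ungapped 8-mer (which stands for itself and its reverse complement) is scored by the PBM enrichment score (E-score), a modified Wilcoxon-Mann-Whitney statistic from -0.5 to +0.5, computed with the Universal PBM Analysis Suite. Scale: above 0.35 generally sequence-specific binding.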
Regarding GCCGGGCC, the “PBM E-score” value was 0.12. Take AGCTTCCC: the “PBM E-score” value turned out to be -0.0703. The value for AGTCGGAC was 0.117.

As to CACCCGCG, the “PBM E-score” value was 0.42. To CGGTTAAA belongs 0.0999; to CTCGCTCC, 0.0762. Turning to CACCGGAC, the “PBM E-score” value was 0.341. To GGGAACCA belongs -0.0124. The value for CGCAGATC was -0.0483; that for GGGTCCGA was 0.234. As for ACGCGGAT, the “PBM E-score” value stood at 0.244.

Regarding ACAACTTC, the “PBM E-score” value was 0.167.

On to CCTCTACC, for which the “PBM E-score” value turned out to be -0.104.

Regarding GACAAGGA, the “PBM E-score” value turned out to be -0.0759. To AGCCGGAA belongs 0.438. Take CCCCCGGG: the “PBM E-score” value worked out at 0.364. The value for ACTCCGGG was 0.369; that for ACGCGGTA was 0.0327; that for GCCCCGGA was 0.41.

With CGAGAGGC, the “PBM E-score” value was -0.119. To CTAGGACA belongs -0.0782. ACCGGAAG: the “PBM E-score” value came to 0.42. In the case of GCACCGGC, the “PBM E-score” value turned out to be 0.146.

With ACGGGAAG, the “PBM E-score” value came to 0.133.

ATACGGAT: the “PBM E-score” value was found to be 0.241. For the sequence ACGTTACG, the “PBM E-score” value came out at -0.211. The value for ACCGGACA was 0.206. With AGCGGACC, the “PBM E-score” value was determined as 0.175. The value for GACGTATC was -0.0675; that for TTAGCGAA was 0.0125; that for CCCCGGGC was 0.33. To ACCGCGAT belongs 0.177; to CGGGATGA, 0.369; to AGGCGAAC, -0.114. To CTCGGAAG belongs 0.39; to ACGATCAG, -0.108.

In the case of AACGGGAA, the “PBM E-score” value was determined as 0.354.

As for CGTGCTAG, the “PBM E-score” value is -0.276. In the case of ACCGGGAT, the “PBM E-score” value turned out to be 0.357. To AGGCAACG belongs 0.00606. As for ACTCCGCC, the “PBM E-score” value worked out at 0.343.

Regarding AGGGGAAC, the “PBM E-score” value turned out to be -0.0871. AATTCCCT: the “PBM E-score” value was -0.207. For GATTCCCC, the “PBM E-score” value is 0.0929. The value for CGCGGCAC was 0.385; that for CGGCGCCG was 0.463. To GACAAGTA belongs 0.00093; to GACGGACC, 0.33; to CACAGAAA, 0.0151. To ACTTTGCA belongs 0.00219; to GCGGCTTA, -0.0127. CAGCCGGG: the “PBM E-score” value worked out at 0.229. The value for CGGGGTGA was 0.214; that for AAAGGGAT was -0.154; that for CGGATCCC was 0.374. To CACGGAAC belongs 0.483; to CGTGCGCA, -0.111. To GCGCCCCC belongs -0.146.

For the sequence ACCGGACC, the “PBM E-score” value stood at 0.297. As to ATTGCACC, the “PBM E-score” value is -0.0754. To ACCGCGAG belongs -0.00369; to ATACAGAG, -0.223. To AGCCCGCT belongs -0.183. To CCCAGGGG belongs -0.115. Consider CCGGAGTC, for which the “PBM E-score” value was determined as 0.384. The value for CCCGGGTC was 0.426; that for CCCGGCGG was 0.382.

As to ATCCGGGA, the “PBM E-score” value was 0.313. The value for AGCATTCA was -0.0565; that for CGATCCCG was 0.361; that for CGCCCGCG was 0.314.

Regarding CGAGCGCG, the “PBM E-score” value was determined as 0.273.

On to ACGGCGGA, for which the “PBM E-score” value amounted to 0.314.

Regarding ATCCCGAC, the “PBM E-score” value is 0.331.

On to AGAGTAGC, for which the “PBM E-score” value worked out at -0.228.

For AGATCGTA, the “PBM E-score” value is -0.304. The value for CTTGGGCC was -0.0633.

For the sequence ATAAGCAG, the “PBM E-score” value worked out at -0.127. To CACCCCGG belongs 0.236; to CCGGTGTA, 0.153.

With ATGTTCAG, the “PBM E-score” value is -0.207. As to CCGCACTA, the “PBM E-score” value was 0.241. For the sequence ACGGAATG, the “PBM E-score” value worked out at 0.432.

As for CCGGGTAA, the “PBM E-score” value was determined as 0.397. The value for TCACCGGA was 0.329; that for TCCGGAGA was 0.44.
